# Screens (PubChem)
# PfM18AAP inh: PfM18AAP inhibitors, malaria aminopeptidase, primary screen, biochemical, QFRET, recombinant enzyme; M18 aspartyl aminopeptidase (Plasmodium falciparum 3D7); inhibition, % at 7.35 µM; AID 1822, 2009; 290,000 tested, 1.2% active; H-Glu-NHMec fluorogenic cleavage;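 active = inhibition above the campaign mean inhibition over all tested compounds plus 3 SD, cut at about 28% in these data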
# UHRF1 MBD2 ctr: UHRF1 methylated DNA binding inhibitors, primary screen, counter-screen for MBD2 inhibitor project, biochemical, TR-FRET, human UHRF1, single concentration; inhibition, % at 4.4 µM; 370,000 tested, 0.75% active; E3 ubiquitin-protein ligase UHRF1 (Homo sapiens), Q96T88; AID 687016, 2013; UHRF1 binding to methylated oligo; in the data active = inhibition above about 21%;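 note: UHRF1 SRA domain binding a hemimethylated CpG hairpin DNA probe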
# PRMT1 FP inh: PRMT1 methyltransferase inhibitors, primary screen, biochemical, fluorescence polarization; Protein arginine N-methyltransferase 1 (Homo sapiens), Q99873; inhibition, % at 2.79 µM; recombinant PRMT1, activity-based probe fluorescence polarization; 370,000 tested, 1.3% active;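 active = inhibition above about 21% made by adding two undisclosed values, limit read from the data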
# MBD2 inh: inhibitors of MBD2 binding to methylated DNA, primary screen, biochemical, TR-FRET, DNA-binding domain, human | Methyl-CpG-binding domain protein 2 (Homo sapiens), Q9UBB5 | MBD2 binding to methylated oligonucleotide | inhibition, % at 4.4 µM | 370,000 tested, 0.31% active | AID 686964, 2013; in the data active = inhibition above about 13%
# Target sequence (Q9UBB5 whole entry, looked up, the tested form may be a part): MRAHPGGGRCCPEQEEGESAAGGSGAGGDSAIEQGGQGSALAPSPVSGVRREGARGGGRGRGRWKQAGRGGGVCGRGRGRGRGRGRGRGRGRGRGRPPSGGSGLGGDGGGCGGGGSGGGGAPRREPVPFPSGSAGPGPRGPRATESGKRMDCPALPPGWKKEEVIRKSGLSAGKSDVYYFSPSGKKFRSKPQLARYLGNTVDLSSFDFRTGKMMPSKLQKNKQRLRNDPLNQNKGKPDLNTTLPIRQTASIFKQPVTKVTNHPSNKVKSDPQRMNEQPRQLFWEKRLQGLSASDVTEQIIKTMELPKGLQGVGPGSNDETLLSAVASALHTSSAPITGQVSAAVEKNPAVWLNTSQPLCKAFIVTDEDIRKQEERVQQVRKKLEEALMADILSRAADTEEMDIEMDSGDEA
# PfGluPho inh: PfG6PD enzyme inhibitors, primary screen, biochemical, fluorescence intensity, uHTS; glucose-6-phosphate dehydrogenase-6-phosphogluconolactonase (Plasmodium falciparum 3D7); PfGluPho enzyme, NADPH resazurin-diaphorase fluorescence; inhibition, % at 20 µM; 350,000 tested, 0.78% active;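 active = inhibition reaching at least a set limit at 20 µM in the primary screen, cut at about 59% in these data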
# PRMT1 inh conf: PRMT1 methyltransferase inhibitors, confirmation, biochemical, fluorescence polarization, triplicate. shares compounds with PRMT1 FP inh. recombinant His-PRMT1, activity-based probe fluorescence polarization. inhibition, % at 2.79 µM. 3,300 tested, 42% active. AID 687036, 2013;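 active = mean inhibition across replicates above the hit cutoff derived for the earlier primary screen, cut at about 22% in these data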
# Numbers stand for hits; n = inactive; x = not tested or not shown. Shown are actives, neighbours in structure and some others; about 3.3% of the full set was active somewhere.
SMILES,PfM18AAP inh,UHRF1 MBD2 ctr,PRMT1 FP inh,MBD2 inh,PfGluPho inh,PRMT1 inh conf
COc1ccc(N2C(=O)CC(NCc3cccc(F)c3)C2=O)cc1 (stereo not drawn),x,n,54.8,n,n,n
CCOC(=O)CC[C@H]1CC[C@]2(CCCN(C(=O)C(C)(C)C)C2)O1,x,n,n,n,x,x
CC1OC(CC(=O)O)CC2=C1C(=O)c1c(O)cccc1C2=O (stereo not drawn),x,n,95,n,131,46
C[C@@H]1OCN(C)[C@H]2C[C@H]3c4[nH]c5cccc(-c6ccccc6)c5c4CCN3C[C@@H]12,x,n,n,n,x,x
CCCCCCCCN1CCS(=O)(=O)N(Cc2ccc(Cl)cc2)C(C(=O)OC)C1 (stereo not drawn),x,n,n,n,x,x
Cc1cc(O)cc2c1C(=O)/C(=C/c1ccco1)O2,n,n,28,n,n,n
CC(=O)N1CCN(c2cc(-c3ccco3)nc3cc(-c4ccccc4)nn23)CC1,x,n,51,n,x,n
O=C1NC(=S)S/C1=C\c1cc(Cl)cc(Cl)c1O,x,n,32,n,n,34
Cc1ccc(-c2onc3ccc(Cl)cc23)cc1,n,n,n,n,n,x
Cc1ccc(S(=O)(=O)/N=C2/NC(=O)/C(=C/c3ccc(Br)o3)S2)cc1,n,81,56,25,n,n
Cc1cc(C)cc(N2C(=O)C=CC2=O)c1,x,n,80,n,86,96
Cn1c(=O)[nH]c(=O)c2c1nc(SCCN1CCCCC1)n2Cc1ccccc1,n,n,n,n,n,x
Cc1c(C(=O)NCc2ccc3c(c2)OCO3)sc2nc(-c3ccc(F)cc3)cn12,n,n,29,n,n,n
Cc1ccc(N2C(=O)C3C4C=CC(CNC(=S)Nc5ccc(F)cc5)(O4)C3C2=O)cc1 (stereo not drawn),n,n,80.4,n,n,40.9
Cc1ccc(S(=O)(=O)n2nc(-c3ccco3)nc2SCc2ccccc2)cc1,n,n,25.4,n,n,n
Cc1ccc(NC(=O)Cn2c(O)c(N=NS(=O)(=O)c3ccc(C)cc3)c3ccccc32)cc1,n,n,29,n,n,23
COC(=O)c1ccc(NC(=S)N2CCN(CCO)CC2)cc1,n,n,n,n,n,x
O=C1CC[C@@H](O)CCN1CC[C@H](Sc1ccccc1)c1ccccc1,n,n,n,n,n,x
O=C(Sc1cccc2cccnc12)c1ccc(F)cc1,n,n,27,n,x,27
O=S(=O)([O-])CCC[n+]1c(SCCCS(=O)(=O)O)sc2ccc(Cl)cc21,n,n,70.9,n,n,74.9
COC(=O)[C@]12C[C@H](CC(=O)NCc3ccccc3)C(=O)N(CCc3ccc(OC)c(OC)c3)C1=C[C@H](COCc1ccccc1)O[C@@H]2C,x,n,n,n,x,x
Cc1nn(C)c(-c2n[nH]c(=S)n2Cc2ccco2)c1Cl,n,n,28.3,n,n,n
O=C(NCC1OCCc2ccccc21)c1ccc(NC(=O)c2ccc(Cl)cc2Cl)cc1 (stereo not drawn),n,n,n,n,n,x
CCOc1ccc(N2CC(C(=O)NCc3ccco3)CC2=O)cc1 (stereo not drawn),n,n,n,n,n,x
COc1ccc(-c2csc(NC3=NCCCCC3)n2)cc1,n,n,n,n,n,x
SMILES,PfM18AAP inh,UHRF1 MBD2 ctr,PRMT1 FP inh,MBD2 inh,PfGluPho inh,PRMT1 inh conf
O=C(Nc1cccc(F)c1)O[C@@H]1CC[C@@]23CCCN2C(=O)CCC[C@H]3C1,x,n,n,n,x,x
Cc1ccc(C(=O)CSc2ccc(-c3cccnc3)nn2)cc1,n,n,n,n,n,x
CCCCOCCCNC(=O)C[C@H]1C[C@@]2(C(=O)OC)C(=C[C@H](C(C)C)O[C@@H]2C2CC2)N(Cc2ccc3c(c2)OCO3)C1=O,x,n,n,n,x,x
CCc1ccccc1NC(=O)CSc1nnc([C@@H](N)Cc2ccccc2)o1,n,n,43,n,n,28
CC(CCc1ccco1)NC(=O)c1cc2c(-c3ccccc3F)nn(C)c2s1 (stereo not drawn),n,n,46.6,n,n,n
CC1CCCCN1C(=O)COC(=O)C1CCN(S(=O)(=O)c2c(Cl)cccc2Cl)CC1 (stereo not drawn),n,n,n,n,n,x
COCC1CN(CCc2ccc(F)cc2)S(=O)(=O)c2c(F)cccc2O1 (stereo not drawn),x,n,n,n,x,x
c1ccc(-c2csc(NNC3=NCCCCC3)n2)cc1,n,n,67,n,n,n
O=c1[nH]c(-[n+]2ccc3ccccc3c2)c(/C=N/N=C(\[O-])c2ccccc2)s1,n,n,54.1,n,n,n
Cc1cc(C)nc(N2N=C(C(C)(C)C)CC2=O)n1,n,n,41,n,n,n
O=C(COC(=O)c1cc(-c2ccc(Cl)s2)nc2ccccc12)NCc1ccco1,n,n,29.7,n,n,n
O=C(CN1C(=O)NC2(CCCC2)C1=O)Nc1cccc(Cl)c1Cl,n,n,n,n,n,x
Cc1cc(C(=O)CCC(=O)N(C)CC(=O)Nc2c(Cl)cccc2Cl)c(C)s1,x,n,28.0,n,n,n
O=S1(=O)N[C@H](Cc2ccccc2)COc2cccc(F)c21,x,n,n,n,x,x
CCN(C(=O)[C@H]1CC(=O)O[C@@H]1c1ccccc1)c1ccccc1,x,n,n,n,x,x
O=C(COc1ccccc1)NCc1nnc(SCC(=O)Nc2nccs2)n1-c1ccccc1,n,n,n,n,n,x
CC(C)N1CCc2c(sc(NC(=O)C(F)(F)F)c2-c2nc3ccccc3s2)C1,x,n,31,n,x,n
Cc1cc(C)nc(NC(=O)c2ccc(Br)cc2)n1,n,n,n,n,n,x
Cc1cccc(C)c1NC(=O)C1(NC(=O)C2CCC(=O)N2)CCCCC1 (stereo not drawn),n,n,n,n,n,x
C=CCn1c(SCC(=O)Nc2ccc(Br)cc2)nc(O)c(CC)c1=O,n,n,53.4,n,n,n
O=[N+]([O-])c1c(Nc2ccccc2O)cc(Cl)c2nonc12,n,n,59.6,n,n,52.7
COc1ccc(OC)c(N=C2C(=O)Nc3ccccc32)c1,n,n,n,n,n,x
Cc1ccc(N2NC(=O)/C(=C/c3ccc(-c4ccc(Cl)c(C(=O)O)c4)o3)C2=O)cc1,n,n,n,n,n,x
COc1ccc2[nH]c(=O)c(CNc3ccccc3)cc2c1,n,n,25.3,n,n,n
O=c1[nH]c(SCc2ccc(OC(F)(F)F)cc2)nc2c1CCC2,x,n,n,n,x,x
O=S1(=O)c2cc(Cl)ccc2N2CCC[C@@H]2CN1Cc1ccc(Cl)c(Cl)c1,x,n,n,n,x,x
Fc1cccc(Cl)c1C1Nc2cccc3cccc(c23)N1,n,n,33,n,n,27
O=C(CN1CC[n+]2c(-c3cccs3)csc21)c1ccc(-c2ccccc2)cc1,n,n,31.6,n,n,39.9
